CYP2C9 inh – blockers of cytochrome P450 2C9 activity – biochemical, luminescence, ADME assay, primary screen; P11712; CYP2C9 Supersomes, luciferin-H conversion; inhibition, % at 5 µM; 96,000 tested, 20% active; AID 777, 2007;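 active means blocking of liver enzyme CYP2C9 beyond about 50% at 5 µM, limit read from the data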
CYP2C19 activ – human CYP2C19 activators, primary screen, biochemical, luminescence; Cytochrome P450 2C19 (Homo sapiens), P33261; recombinant CYP2C19, luciferin-H EGE luminescence; stronger effect = higher value; 0 = fully inhibited enzyme, 1 = untreated enzyme; activation factor at 5 µM; 96,000 tested, under 10 active; AID 1025, 2008;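 active means activation factor of at least 2 at 5 µM in the primary screen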
Target sequence (P33261 whole entry, looked up): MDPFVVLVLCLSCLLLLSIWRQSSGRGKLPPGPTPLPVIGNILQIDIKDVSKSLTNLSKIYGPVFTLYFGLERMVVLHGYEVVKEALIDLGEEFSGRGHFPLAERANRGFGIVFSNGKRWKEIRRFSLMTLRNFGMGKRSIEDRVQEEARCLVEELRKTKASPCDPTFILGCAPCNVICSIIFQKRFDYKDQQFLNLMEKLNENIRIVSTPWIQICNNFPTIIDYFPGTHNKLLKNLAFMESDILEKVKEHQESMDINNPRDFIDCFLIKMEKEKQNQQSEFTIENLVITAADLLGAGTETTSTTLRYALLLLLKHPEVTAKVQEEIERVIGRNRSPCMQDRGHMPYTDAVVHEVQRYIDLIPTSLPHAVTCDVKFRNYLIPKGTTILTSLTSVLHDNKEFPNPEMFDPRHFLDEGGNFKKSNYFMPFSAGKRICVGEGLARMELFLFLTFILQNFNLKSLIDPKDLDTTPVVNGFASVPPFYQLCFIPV
CYP2C19 inhib – blockers of cytochrome P450 2C19 activity – biochemical, luminescence, ADME assay, primary screen | P33261 | CYP2C19 Supersomes, luciferin-H EGE luminescence, 30 min | inhibition, % at 5 µM | 96,000 tested, 21% active;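 active means CYP2C19 inhibition above a set limit at 5 µM in the primary screen, cut at about 50% in these data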
PostGolgi yeast – phenotypic screen on post-Golgi transport, primary screen. post-Golgi transport phenotypic cell assay. 98,000 tested, 0.9% active. inhibition, % at 10 µM. AID 739, 2007;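 further: yeast cells grown in 1536-well plates; yeast grown about 18 h at 30C before absorbance read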
CYP2C9 act – human CYP2C9 activators, primary screen, biochemical, luminescence; Cytochrome P450 2C9 (Homo sapiens), P11712; recombinant CYP2C9, luciferin-H conversion; stronger effect = higher value; factor 1 = untreated enzyme, 0 = blocked; activation factor at 5 µM; 96,000 tested, 1.4% active;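 active means activation factor of 2 or more for CYP2C9 at a 5 µM dose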
PostGolgi ctrl – growth inhibition of yeast control strain, primary screen, counter-screen for post-Golgi transport modulator project | 98,000 tested, 5% active | efflux-deficient yeast background strain, growth absorbance A615, 16 h | inhibition, % at 10 µM
Each line names hits and unclear results; the compound was inactive in the other large screens. Hits are enriched below; roughly 32% of the tested compounds scored in any of these assays. Unless noted, no stated cut-off is given here; in the data, active means inhibition above about 30%; inactive means the rest.

NNS(=O)(=O)c1ccc(Cc2ncc(C(F)(F)F)cc2Cl)s1	CYP2C19 inhib 70
C=CCn1c(-c2ccccc2)nc2nc3ccccc3nc21	none
Fc1ccc(-c2[nH]ncc2-c2nnnn2-c2ccccc2)c(F)c1	CYP2C9 inh 51, CYP2C19 inhib 91
Cc1cc(/C=C2\SC(=S)NC2=O)c(C)n1C	PostGolgi ctrl 51.6
O=C(Cc1csc(Nc2nc(=S)[nH]c3ccccc23)n1)NCc1cccc(Cl)c1	CYP2C9 inh 83
O=C(COc1ccc2c(c1)OCO2)NC12CC3CC(CC(C3)C1)C2	CYP2C9 inh 74.6, CYP2C19 inhib 93.8, PostGolgi ctrl 36.4
Cc1ccccc1N(CC(=O)Nc1ccc(F)cc1)S(C)(=O)=O	CYP2C19 inhib 89
CCN1CCN(c2nc3ccccc3nc2C(C#N)C(=O)OCc2ccccc2)CC1 (stereo not given)	CYP2C9 inh 57, CYP2C19 inhib 82
O=C(NCc1cccs1)C1CCCN1C(=O)Nc1ccccc1 (stereo not given)	none
CC(=O)Nc1cccc(NC(=O)CSc2nnnn2C(C)C)c1	none
COc1ccc(OC)c(/C=N\NC(=O)CSc2nnc(CCCc3ccc(OC)c(C)c3)o2)c1	CYP2C9 inh 70, CYP2C19 inhib 64
COc1ccc(/C=C/C(=O)N(C(C)C)C(C)C)cc1Br	CYP2C19 inhib 60
O=C(O)c1ccc(CNCc2c(Cl)cccc2Cl)cc1	none
O=C(O)c1ccc(COc2ccc3c4c(c(=O)oc3c2)CCC4)o1	none
NS(=O)(=O)c1ccc(NC(=O)Cn2ncc3c2-c2ccccc2OC3)cc1	none
Cc1nc(N2CCN(Cc3ccccc3)CC2)[nH]c(=O)c1C	none (no result: PostGolgi yeast, PostGolgi ctrl)
COc1ccc(-c2nn(C)c(=O)c3ccccc23)cc1NC(=O)Cn1nc(-c2ccccc2)c2ccccc2c1=O	CYP2C9 inh 72
N#CC1=C(N)SC(N)=C(C#N)C1c1ccoc1	none
COC(=O)C(Cc1cnc(Cl)s1)(C(=O)OC)c1ccc(C(F)(F)F)cc1[N+](=O)[O-]	CYP2C9 inh 50.6, CYP2C19 inhib 87.0
Cc1ccc(CSc2nnc(CS(=O)Cc3ccc(Cl)cc3Cl)n2C)cc1 (stereo not given)	CYP2C9 inh 54.4
Cc1ccc(C(=O)c2cc(C)sc2NC(=O)CN2CCN(C(=O)c3ccco3)CC2)cc1	PostGolgi ctrl 38
COc1cc(OC)c(OC)cc1CN1CCN(S(=O)(=O)c2ccc(F)cc2)CC1	none
O=[N+]([O-])c1nn(-c2ccc3c(c2)OCCO3)n(O)c1=NC1CCCCC1	none
N#CC(=C1CCCC1)c1nc(-c2cc3ccccc3oc2=O)cs1	none
O=C(O)CCCC(=O)NCCCCc1ccccc1	none
Cc1ccc(S(=O)(=O)N(C)CC(=O)NCc2ccncc2)cc1	CYP2C9 inh 80, CYP2C19 inhib 90
Cc1cc(C)c(C)c(OCC(=O)NCc2nc(-c3ccccc3)no2)c1	PostGolgi ctrl 40.6
CC1CCCCC1NC(=O)COC(=O)c1ccccn1 (stereo not given)	none
Cc1c(Cl)ccc2c1NC(=O)C21NC(CCC(N)=O)[C@H]2C(=O)N(c3ccc(Cl)cc3)C(=O)[C@H]21 (stereo not given in full)	CYP2C9 inh 70, CYP2C19 inhib 57
COc1cccc(C2CC(c3cccs3)=NN2C(=O)CSC2=NN3CCCC(=O)N=C3S2)c1OC (stereo not given)	CYP2C9 inh 83, CYP2C19 inhib 76
Cc1cccc(Nc2nc(-c3ccc4c(c3)OCCO4)cs2)c1	CYP2C9 inh 86
O=C(CCc1nc2ccccc2[nH]c1=O)OCC(=O)c1cccc2ccccc12	none
COc1ccc(OC(=O)CCCN2C(=O)c3ccccc3C2=O)cc1	CYP2C19 inhib 53
COC(=O)c1ccc(NC(=O)c2cn(-c3ccccc3)nc2-c2ccncc2)cc1	PostGolgi yeast 72, PostGolgi ctrl 32
O=C(NCc1cccnc1)/C(=C/c1ccc(-c2cccc(Cl)c2)o1)S(=O)(=O)c1ccccc1	PostGolgi ctrl 37
Cc1ccc2nc(SCC(=O)N3CCOCC3)[nH]c2c1	CYP2C19 inhib 68
COc1ccc(C(=O)CCC(=O)O)cc1	none
O=C(CCn1cnc2ccccc2c1=O)Nc1ccc2c(c1)OCCO2	CYP2C9 inh 53, CYP2C19 inhib 53
CC(OC(=O)c1ccc2ccccc2n1)C(=O)Nc1ccc(N2CCOCC2)cc1 (stereo not given)	PostGolgi ctrl 31
Cc1cccc(N2CCN(Cc3ccoc3)CC2)c1C	none
Cn1c(SC2CCCCC2=O)nnc1-c1ccncc1 (stereo not given)	CYP2C19 inhib 70
CCS(=O)(=O)Nc1ccc(-c2ccc(NS(=O)(=O)CC)c(OC)c2)cc1OC	none (no result: CYP2C9 inh, CYP2C19 activ, CYP2C19 inhib, CYP2C9 act)
COC(=O)CN(c1ccc(C)cc1)S(=O)(=O)c1ccc2c(c1)n(C)c(=O)c(=O)n2C	none
CCOC(=O)c1cnc(-c2ccccc2)nc1Oc1cccc(Cl)c1	CYP2C9 inh 51
Cc1nn(CCc2n[nH]c(=S)n2C2CCCCC2)c(C)c1Br	none
CCN(c1ccccc1)S(=O)(=O)c1cc(OC)ccc1OC	CYP2C9 inh 69, CYP2C19 inhib 90
COc1cc(C)c(S(=O)(=O)NCc2ccc3c(c2)OCO3)cc1C	CYP2C9 inh 84, CYP2C19 inhib 100
O=C(NCCCn1ccnc1)c1ccc2c(c1)OCCO2	CYP2C9 inh 58.4, CYP2C19 inhib 96.6, PostGolgi ctrl 46.6
Cn1cccc1C(=O)NC(=O)CSc1nnc(C2CC2)n1-c1ccccc1	CYP2C19 inhib 55
NC(=O)Nc1ccc2c(c1)OCCO2	none
CC(C)NS(=O)(=O)c1ccc(CCC(=O)NCc2ccco2)cc1	none
COc1cc(/C=C2/CCC/C(=C\c3cc(O)c(OC)c(Cl)c3)C2=O)cc(Cl)c1O	none
O=C(CN1CCN(CC(=O)Nc2ccccc2Cl)CC1)Nc1ccc2c(c1)OCCO2	CYP2C9 inh 51.1, CYP2C19 inhib 91.2
Cc1c(NS(=O)(=O)c2cccc(C(=O)NCc3ccc(Cl)cc3)c2)c(=O)n(-c2ccccc2)n1C	CYP2C19 inhib 51, PostGolgi ctrl 31
CCN(CC)S(=O)(=O)c1ccc(-c2nnc(SCC(=O)N3CCc4ccccc43)o2)cc1	CYP2C9 inh 65.6 (no result: PostGolgi yeast, PostGolgi ctrl)
COc1ccc(-c2cc(-c3c(O)c(OC)c4occc4c3OC)[nH]n2)cc1	CYP2C9 inh 90, CYP2C19 inhib 70, PostGolgi ctrl 56
CCOc1ccc(OCC)c(S(=O)(=O)NCc2ccc3c(c2)OCO3)c1	CYP2C9 inh 92, CYP2C19 inhib 100
c1ccc2[nH]c(CSc3nccs3)nc2c1	none (no result: CYP2C9 inh, CYP2C19 activ, CYP2C19 inhib, CYP2C9 act)
O=C(Nc1ccccc1-c1ccccc1)c1ccc(Br)o1	PostGolgi ctrl 35
Cc1cc2cc(CNC(=O)c3ccc(S(=O)(=O)N4CCCCC4)cc3)ccc2[nH]1	CYP2C9 inh 79
NC(=O)NCC12CC3CC(CC(C3)C1)C2	none
Cn1c(=O)oc2cc(S(=O)(=O)NC3CCCCCCC3)ccc21	none
CC1CCc2c(nc3ncnn3c2N2CCN(c3ccccc3F)CC2)C1 (stereo not given)	CYP2C9 inh 66 (no result: PostGolgi yeast, PostGolgi ctrl)
Cc1ccc([N+](=O)[O-])cc1N/C=C/C(=O)c1ccco1	CYP2C9 inh 51
O=C(CSc1nnc(-c2cccc(S(=O)(=O)N3CCCCC3)c2)o1)NCCC1=CCCCC1	none
CC1CCC2(CC1)NC(=S)N(c1ccccc1)N2 (stereo not given)	CYP2C19 inhib 54.2
